PubChem BioAssay AID1159580 (chemical genetic matrix, 2015)
Among all 5,500 compounds or so, about 2,000 (36%) were called active. About 18% were inconclusive and are not listed. Rule as the data show it: active = normalized growth mostly below about 0.91 (no sharp cut-off); inconclusive = no clear call, values can overlap the other calls; inactive = mostly above about 0.92. The list shows a part of the results.

Assay: chemical genetic growth profiling, strain panel (AID 1159580);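 also: tested at 20 µM; growth read once vehicle control cultures reached saturation at 30 °C; 1 = growth at the plate median or of vehicle wells; lower values mean less growth of the strain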
Conditions: S. cerevisiae deletion strains, growth OD
[1] = locus YAL013W, strain DEP1, active compounds read low
[2] = locus YBR229C, strain ROT2, active compounds read low
[3] = locus YDL101C, strain DUN1, active compounds read low
[4] = locus YDR150W, strain NUM1, active compounds read low
[5] = locus YEL061C, strain CIN8, active compounds read low
[6] = locus YGR078C, strain PAC10, active compounds read low
[7] = locus YHR030C, strain SLT2, active compounds read low
[8] = locus YHR087W, strain rtc3, active compounds read low
[9] = locus YJL187C, strain SWE1, active compounds read low
[10] = locus YJR043C, strain POL32, active compounds read low
[11] = locus YJR075W, strain HOC1, active compounds read low
[12] = locus YLR039C, strain RIC1, active compounds read low
[13] = locus YLR058C, strain SHM2 (second series), active compounds read low
[14] = locus YLR085C, strain ARP6, active compounds read low
[15] = locus YLR262C, strain YPT6, active compounds read low
[16] = locus YML094W, strain GIM5, active compounds read low
[17] = locus YMR219W, strain ESC1, active compounds read low
[18] = locus YMR263W, strain SAP30, active compounds read low
[19] = locus YMR307W, strain GAS1, active compounds read low
[20] = locus YNL153C, strain GIM3, active compounds read low
[21] = locus YNL298W, strain CLA4 (second series), active compounds read low
[22] = locus YNL322C, strain KRE1, active compounds read low
[23] = locus YNR030W, strain Alg12, active compounds read low
[24] = locus YPL055C, strain LGE1, active compounds read low
[25] = locus YPL241C, strain CIN2, active compounds read low
[26] = locus YPR135W, strain CTF4, active compounds read low

Measured: normalized growth

Cc1onc(-c2c(F)cccc2Cl)c1C(=O)N1CCN(c2ncccc2C(F)(F)F)CC1
inactive: [1] 0.98 | [2] 0.975 | [3] 0.977 | locus YDL134C, strain PPH21, active compounds read low 0.993 | [4] 0.972 | [5] 0.952 | [6] 1.01 | [7] 0.928 | [8] 0.964 | [9] 0.988 | [10] 1 | [11] 1.01 | locus YKL190W, strain CNB1, active compounds read low 1 | [12] 0.993 | [13] 0.987 | [14] 1.02 | [15] 0.98 | [16] 0.969 | [17] 0.984 | [18] 1.01 | [19] 1.07 | [20] 1 | [21] 0.965 | [22] 0.977 | [23] 0.99 | [24] 0.977 | [25] 1.08 | [26] 0.993

Cc1oc(-c2ccc(Cl)cc2)cc1C(=O)N1CCN(c2ccc(C(F)(F)F)cn2)CC1
inactive: locus YAR019C, strain CDC15, active compounds read low 0.977 | locus YBL105C, strain PKC1, active compounds read low 0.972 | locus YBR135W, strain CKS1, active compounds read low 0.97 | locus YBR136W, strain MEC1, active compounds read low 0.963 | locus YBR160W, strain CDC28, active compounds read low 0.969 | locus YDL017W, strain CDC7, active compounds read low 0.978 | locus YDL028C, strain MPS1, active compounds read low 0.974 | [3] 0.983 | locus YDL108W, strain KIN28, active compounds read low 0.974 | locus YDL132W, strain cdc53, active compounds read low 0.982 | locus YDL214C, strain PRR2, active compounds read low 0.908 | locus YDR052C, strain DBF4, active compounds read low 0.982 | locus YDR054C, strain cdc34, active compounds read low 0.969 | locus YDR226W, strain ADK1, active compounds read low 0.972 | locus YDR477W, strain SNF1, active compounds read low 0.925 | locus YER123W, strain YCK3, active compounds read low 0.926 | locus YER133W, strain GLC7, active compounds read low 0.938 | locus YFL009W, strain cdc4, active compounds read low 0.967 | locus YFL029C, strain CAK1, active compounds read low 0.986 | locus YFR003C, strain YPI1, active compounds read low 0.974 | locus YFR019W, strain FAB1, active compounds read low 0.992 | locus YFR028C, strain CDC14, active compounds read low 0.976 | locus YGR040W, strain KSS1, active compounds read low 0.929 | locus YGR052W, strain FMP48, active compounds read low 0.959 | locus YGR092W, strain DBF2, active compounds read low 0.874 | locus YHR079C, strain IRE1, active compounds read low 0.964 | locus YHR082C, strain KSP1, active compounds read low 0.966 | locus YHR205W, strain SCH9, active compounds read low 0.883 | locus YIL147C, strain SLN1, active compounds read low 0.979 | locus YJL095W, strain BCK1, active compounds read low 0.905 | locus YJL128C, strain PBS2, active compounds read low 0.918 | locus YJL157C, strain FAR1, active compounds read low 0.944 | locus YJR016C, strain ILV3, active compounds read low 0.979 | locus YJR066W, strain TOR1 (second series), active compounds read low 0.975 | locus YJR066W, strain TOR1, active compounds read low 0.9 | locus YKL048C, strain ELM1, active compounds read low 0.976 | locus YKL067W, strain YNK1, active compounds read low 0.907 | locus YKL101W, strain HSL1, active compounds read low 0.94 | locus YKL193C, strain SDS22, active compounds read low 0.97 | locus YKL203C, strain TOR2, active compounds read low 1 | locus YLR113W, strain HOG1, active compounds read low 0.893 | locus YLR133W, strain CKI1, active compounds read low 0.929 | locus YLR403W, strain SFP1, active compounds read low 0.94 | locus YML070W, strain DAK1, active compounds read low 0.951 | locus YMR001C, strain CDC5, active compounds read low 0.989 | locus YMR205C, strain PFK2 (second series), active compounds read low 0.937 | locus YMR277W, strain FCP1, active compounds read low 0.975 | locus YNL006W, strain LST8, active compounds read low 0.981 | locus YNL020C, strain ARK1, active compounds read low 0.933 | locus YNL161W, strain CBK1, active compounds read low 0.975 | locus YNL183C, strain NPR1, active compounds read low 0.95 | locus YNL207W, strain RIO2, active compounds read low 0.973 | locus YNL222W, strain SSU72, active compounds read low 0.981 | locus YNL307C, strain MCK1 (second series), active compounds read low 0.944 | locus YOL078W, strain AVO1, active compounds read low 0.981 | locus YOL136C, strain PFK27, active compounds read low 0.961 | locus YOR061W, strain CKA2, active compounds read low 0.873 | locus YOR119C, strain RIO1, active compounds read low 0.929 | locus YOR231W, strain MKK1, active compounds read low 0.96 | locus YOR329C, strain SCD5, active compounds read low 0.982 | locus YPL031C, strain PHO85, active compounds read low 0.936 | locus YPL153C, strain RAD53, active compounds read low 0.948 | locus YPL204W, strain HRR25, active compounds read low 0.936 | locus YPL209C, strain IPL1, active compounds read low 0.983 | locus YPL256C, strain CLN2, active compounds read low 0.909 | locus YPR025C, strain CCL1, active compounds read low 0.975 | locus YPR106W, strain ISR1, active compounds read low 0.972 | locus YPR111W, strain DBF20, active compounds read low 0.955 | strain NNK1, active compounds read low 0.97 | strain TSCII, active compounds read low 0.98
active: [7] 0.682

FC(F)(F)c1ccc(-n2cncn2)nc1
inactive: [1] 1.03 | [2] 1.01 | [3] 1 | [4] 0.988 | [5] 1.01 | [6] 1.01 | locus YGR229C, strain SMI1, active compounds read low 1.01 | [7] 1.09 | [8] 1.02 | [9] 1.01 | [10] 1.02 | [11] 0.99 | [12] 1.04 | [13] 1 | [15] 1.01 | [16] 1.07 | [17] 1.01 | [18] 1.01 | [19] 1.08 | [20] 0.996 | [21] 1.07 | [22] 1 | [23] 1.04 | locus YOL006C, strain TOP1, active compounds read low 1.25 | [24] 1.07 | [25] 1 | [26] 1.15
active: [14] 1.24 [resistant]
